Assay outcomes (PubChem)
RORg inh: inhibitors of mouse ROR gamma transcriptional activity | actives 5.4% (n = 310,000) | Drosophila S2 Gal4-RORgamma UAS-luciferase reporter, 20 h | Potency, µM (doses to about 53.6 µM), without a hit: top-dose activity change, negative = inhibition, actives largely listed as inhibitors | P51450; further: potency means the concentration at half of the fitted maximal effect; nearly all actives have a fitted effect of over 60% in size
Target sequence (P51450 whole entry, looked up, the tested form may be a part): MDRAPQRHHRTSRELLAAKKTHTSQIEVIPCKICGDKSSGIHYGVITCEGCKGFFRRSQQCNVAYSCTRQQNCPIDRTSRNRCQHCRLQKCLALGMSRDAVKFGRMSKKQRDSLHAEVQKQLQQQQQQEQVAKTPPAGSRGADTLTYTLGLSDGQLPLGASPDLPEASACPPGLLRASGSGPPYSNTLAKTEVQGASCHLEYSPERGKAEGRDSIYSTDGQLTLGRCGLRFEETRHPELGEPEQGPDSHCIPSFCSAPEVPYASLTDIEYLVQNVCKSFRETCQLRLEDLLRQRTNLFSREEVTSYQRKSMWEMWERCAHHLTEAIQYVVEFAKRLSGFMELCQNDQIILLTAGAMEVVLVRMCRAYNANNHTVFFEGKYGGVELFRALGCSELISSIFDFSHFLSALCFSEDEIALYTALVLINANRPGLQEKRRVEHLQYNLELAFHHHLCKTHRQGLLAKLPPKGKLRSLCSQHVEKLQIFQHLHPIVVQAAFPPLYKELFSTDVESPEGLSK
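Compounds are pin-transferred onto Drosophila Schneider cells expressing a copper-inducible Gal4–ROR gamma transactivation domain fusion. After 1 hr, copper sulfate is added to 700 uM final; luciferase is read 20 hr later.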
ELG1 DNA repair: ELG1-dependent DNA repair inhibition. HEK293T ELG1-luciferase reporter, luminescence, 16 h; DNA damage induced by 5-fluorouridine. Potency, µM (titrated, usually from 46.1 µM), for inactives: at the highest dose activity change, negative = inhibition, usual class: inhibitors. actives 2.3% (n = 330,000). AID 504467; further: potency means the concentration at half of the fitted maximal effect; nearly all actives have a fitted effect of over 55% in size
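Cells (2,000 per well) received 5-fluorouridine plus test compound or DMSO and were incubated 16 hr at 37 °C, 5% CO2. Luciferase activity was read by luminescence 30 min after ONE-Glo addition; signal suppression marked inhibition of damage-induced ELG1 function.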
DT40 TDP1 CPT: growth inhibition of DT40 Tdp1-/-;hTDP1 cells with camptothecin (screen for TDP1 inhibitors); chicken DT40 Tdp1-/-;hTDP1 cells + 20 nM CPT, ATP luminescence, 48 h; Potency, µM (titrated, usually from 46.2 µM), for inactives: at the top dose activity change, negative = growth inhibition, actives largely listed as inhibitors; AID 686979; actives 12% (n = 420,000); further: potency means the concentration at half of the fitted maximal effect; nearly all actives have a fitted effect of over 55% in size
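Chicken DT40 Tdp1-/- cells stably complemented with human TDP1 were seeded at 400 cells/well in medium containing 20 nM camptothecin, exposed to pin-transferred compounds, and grown at 37 °C for at least 48 hr. Viability was read as ATP luminescence.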
DT40 TDP1 no CPT: qHTS for Inhibitors of human tyrosyl-DNA phosphodiesterase 1 (TDP1): qHTS in cells in absence of CPT; DT40 Tdp1-/- hTDP1 cells, no CPT, ATP luminescence, 48 h; Potency, µM (titrated, usually from 46.2 µM), for the others: at the top dose activity change, negative = growth inhibition, actives largely listed as inhibitors; actives 15% (n = 420,000); AID 686978, 2013; further: potency means the concentration at half of the fitted maximal effect; nearly all actives have a fitted effect of over 55% in size
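Readout: luminescence from CellTiter-Glo after 30 min in the dark at RT. Cells: DT40 Tdp1-/- with stable hTDP1, 400/well. Exposure: compounds alone, ≥48 hr, 37 °C.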
VP16 counter: inhibits Gal4-VP16 luciferase reporter, ROR gamma counter-screen; Drosophila S2 Gal4-VP16 UAS-luciferase, luminescence, 20 h; Potency, µM (doses to about 53.6 µM), without a hit: at the highest dose activity, negative = inhibition, most hits filed as inhibitors; actives 3.5% (n = 310,000);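 further: Gal4-VP16 expression switched on by copper sulfate through the metallothionein promoter; potency means the concentration at half of the fitted maximal effect; nearly all actives have a fitted effect of over 50% in size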
IL1B secr inh: inflammasome signaling inhibition, IL-1 beta readout. actives 4.7% (n = 360,000). activity change, % at 57.5 µM. THP-1 LPS/ATP IL-1B secretion, AlphaLISA, 16 h; active compounds read low; in the data active means activity change below about -50%; inconclusive means mostly about -30% to -49%
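THP-1 cells pretreated 1 hr with compounds (up to 57.5 uM final), then stimulated with LPS (250 ng/mL final) plus ATP (1.25 mM final); secreted IL-1B measured by AlphaLISA after 16 hr, decreased signal indicating inhibition.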
Numbers without * were called inactive; ? = inconclusive; . = no result shown; [ ] = another dose, or the depositor's remark. Only some compounds are listed: those with a hit (about 21% of all), similar ones and a draw of the others. Unless noted, the call rests on the fitted dose curve; in most records, active means well fitted curve in the direction sought with a large enough effect; inconclusive means small, poorly fitted or top-dose-only effect, or another doubt; inactive means no such curve, though single readings can be large; an effect the other way counts as inactive or inconclusive. On the % scale 0 is the no-effect control and ±100 the full control effect.

SMILES	RORg inh	ELG1 DNA repair	DT40 TDP1 CPT	DT40 TDP1 no CPT	VP16 counter	IL1B secr inh
COCCNC(=O)c1cc2c(s1)-c1ccc(Cl)cc1SC2	9%	?	-17%	?	?	-57*
Cc1ccc(Cl)cc1NC(=O)c1ccc(NC(=O)N2CCSc3ncccc32)cc1	.	.	?	21µM*	.	.
CC(C)CC(=O)N1CCN(Cc2ccc3c(c2)OCO3)CC1	2%	-13%	-20%	-16%	-1%	-15
CCc1nc2c(OCC(=O)c3ccc(F)cc3)cccn2c1N(C)C(=O)C(C)C	.	.	?	?	.	16
CC(=O)Nc1ccc(OCCCN2CCC(C(O)(c3ccccc3)c3ccccc3)CC2)cc1	.	.	?	?	.	8
CCCc1cc(C(=O)Nc2cccnc2)no1	0%	?	9.2µM*	-5%	?	-3
COc1ccc(S(=O)(=O)N(CC(=O)Nc2cccc(C(F)(F)F)c2)c2ccc(C)cc2)cc1	.	.	?	23µM*	.	.
Cc1ccc(NC(=O)c2cnc(SCC(=O)N3CCCc4ccccc43)n(C)c2=O)cc1	.	.	?	-15%	.	.
Cc1cccc(NC(=O)C2CCN(S(=O)(=O)c3ccc4c(c3)C(C)(C)C(=O)N4C)CC2)c1C	2%	-7%	?	?	0%	-7
CC1(C)Cc2ccccc2/C(=C/C(=O)N2CCCCCC2)N1	?	0%	16µM*	26µM*	?	-4
O=c1c(NCc2cccs2)nccn1-c1ccc(F)cc1	.	.	-17%	?	.	.
CCC(C)(C)c1ccc(CC(C)CN2C[C@@H](C)O[C@@H](C)C2)cc1 (stereo partly specified)	1%	.	?	?	?	.
CCc1ccc2c(c1)/C(=N/N(C)C(=S)NC)C(=O)N2	2%	-7%	-5%	-18%	5%	-27
Cc1ccc(C)c(NC(=S)N2CCN(c3cccc(C(F)(F)F)c3)CC2)c1	4.5µM*	6%	?	-29%	11µM*	15
CCc1ccc(NC(=O)CSc2cn(CC(=O)N3CCOCC3)c3ccccc23)cc1	.	.	-5%	?	.	.
Cc1ccc2nc(CN3CCN(C(=O)Nc4cccc(C)c4C)CC3)oc2c1	.	.	?	-4%	.	.
COc1cc(/C=C/C(=O)OCC(=O)N2CCN(S(=O)(=O)c3ccc(C)cc3C)CC2)ccc1O	2%[10 µM]	21µM*	?	?	-7%	-1
CCCCn1c(=O)[nH]c(=O)c2c1nc(-c1ccc(C)c([N+](=O)[O-])c1)n2CC	-9%	?	?	21µM*	-6%	-18
COc1ccc(C(CNC(=O)COc2ccccc2C)N2CCCCC2)cc1 (stereo unspecified)	.	0%	21µM*	16µM*	.	-6
Cc1cc(OCCCCCn2ccnc2)cc(C)c1Cl	24%	-20%	?	13µM*	5%	-13
O=S1(=O)CC(N2CCN(CC3CC3)CC2)CN1Cc1ccccc1 (stereo unspecified)	.	.	?	-25%	.	0
COc1ccccc1CNC(=O)c1cc(S(=O)(=O)N2CCOCC2)cn1C	37%	24%	-1%	-15%	4%	-8
O=C(COC(=O)c1ccccc1C(=O)c1ccccc1)NCCc1ccc(Cl)cc1Cl	23%	-14%	?	21µM*	-12%	-85*
CCOc1ccc(S(=O)(=O)N2CCCC(C(=O)NCC3CCCO3)C2)cc1Cl (stereo unspecified)	.	-11%	?	?	.	-10
CCc1nc(SCC(=O)N2CCOCC2)c2c(=O)n(C)c(=O)n(C)c2n1	0%	2%	0%	1%	-3%	4
SMILES	RORg inh	ELG1 DNA repair	DT40 TDP1 CPT	DT40 TDP1 no CPT	VP16 counter	IL1B secr inh
O=C(Nc1ccccc1N1CCOCC1)c1cccc2c(Br)cccc12	5%	?	?	18µM*	7%	-3
N#Cc1cccc(Nc2ncnc3c2cnn3-c2cccc(Cl)c2)c1	.	.	?	23µM*	.	.
CCCn1c(-c2ccc(F)cc2)nc2c(NCCCN(C)C)nc(C)nc21	-35%	.	.	.	5%	.
CCc1ccc(/C=C2\Oc3cc(OC(=O)N4CCOCC4)ccc3C2=O)cc1	?	-10%	?	15µM*	?	-2
Cc1csc(-c2nc3ccccc3n2C(C(=O)NC(C)(C)C)c2cc3ccccc3o2)c1 (stereo unspecified)	.	.	?	15µM*	.	-19
COc1ccccc1N1CCN(C(=O)CCn2c(=O)[nH]c3ccsc3c2=O)CC1	18%	?	-5%	-8%	-1%	33
CCOc1ccc(NC(=O)Cn2cc(C(=O)CC)c3ccccc32)cc1	-19%	27%	13µM*	26µM*	-4%	15
COc1ccc(-c2cc(C(=O)Nc3cc(S(N)(=O)=O)ccc3C)c3ccccc3n2)cc1OC	.	.	?	23µM*	.	-6
Cc1ccccc1NC(=O)c1ccco1	-27%[1.91 µM]	?	-3%	10%	5%	10
Cc1ccc(Cl)cc1NC(=O)CN(C)S(=O)(=O)c1ccc2c(c1)n(C)c(=O)c(=O)n2C	.	.	-11%	-9%	.	.
Cc1ccc(COC(=O)c2[nH]c3c(c2C)C(=O)CC(c2ccc(N(C)C)cc2)C3)cc1 (stereo unspecified)	.	.	-37%	-31%	.	.
